Four molecules from PubChem BioAssay (EPA / NIEHS) can be followed below.

Experiment [1] is described as follows: BSK_4H_Eotaxin3: BioMAP Diversity Plus: 4H Assay for Eotaxin 3 Biomarker Activity (AID 2283000).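 On outcome: CCL26 protein level quantified by ELISA in parallel with SRB cytotoxicity check.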 The settings on record: primary human endothelial cells (HUVEC); actives raise or lower the signal. An outline of the steps: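 Chemicals were added to human umbilical vein endothelium cultures, and Eotaxin-3 was quantified by ELISA at 24 h. Values were derived by bidirectional fitting with DMSO serving as negative control and activity baseline.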

The target of experiment [2] is human Peroxisome Proliferator-activated Receptor alpha (PPARa), PPARA (gene 5465) (UniProt Q07869). In words: ATG_PPARa_TRANS: Attagene TRANS-FACTORIAL HepG2 Assay for human Peroxisome Proliferator-activated Receptor alpha (PPARa) (AID 2283001; active means hit-call score of the fitted dose curve at least 0.9, where 1 is the maximum). The method, boiled down:
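Measures transcriptional activity of an exogenous chimeric PPARa-Gal4 protein in transiently transfected HepG2 cells after 24 h dosing. Reporter mRNA quantified via RT-PCR and capillary electrophoresis; DMSO served as negative control.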

Experiment [3] is described as follows: BSK_3C_Proliferation: Cell Proliferation Assessment in the BioMAP Diversity Plus: 3C Assay (AID 2283006).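 On AC50: potency may reflect either rise or fall in cell number versus DMSO.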 The settings on record: primary human endothelial cells (HUVEC). An outline of the steps: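 Human umbilical vein endothelial cells were grown sub-confluent and exposed to chemical for 48 h, then fixed with 10% TCA and stained with 0.1% sulforhodamine B; absorbance at 560 nm gave relative cell number, fitted bidirectionally against DMSO baseline.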

Experiment [4] deals with Peroxisome proliferator-activated receptor gamma (Homo sapiens) (UniProt P37231). The experiment in a line: ATG_PPARg_TRANS: Attagene TRANS-FACTORIAL HepG2 Assay for human Peroxisome Proliferator-activated Receptor-gamma (PPARg) (AID 2283007; active means hit-call score of the fitted dose curve at least 0.9, where 1 is the maximum). The method, boiled down: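 Chimeric NR-Gal4 transactivation is measured in transiently transfected HepG2 cells by reporter mRNA induction at 24 h. Detection uses RT-PCR with fluorescent labelling and capillary electrophoresis; DMSO defines baseline.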

Experiment [5] concerns the target Nuclear receptor subfamily 1 group I member 2 (Homo sapiens) (UniProt O75469). The experiment in a line: ATG_PXR_TRANS: Attagene TRANS-FACTORIAL HepG2 Assay for human Pregnane X Receptor (PXR) (AID 2283008; active means hit-call score of the fitted dose curve at least 0.9, where 1 is the maximum). The method, boiled down: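 HepG2 cells transiently transfected with GAL4-UAS reporter units and PXR-Gal4 chimera, exposed 24 h. Reporter mRNA quantified by RT-PCR, fluorescent labelling, HpaI digestion and capillary electrophoresis; gain of signal vs DMSO.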

Experiment [6] concerns the target human Retinoid X Receptor beta (RXRb), RXRB (gene 6257) (UniProt P28702). In words: ATG_RXRb_TRANS: Attagene TRANS-FACTORIAL HepG2 Assay for human Retinoid X Receptor beta (RXRb) (AID 2283013; active means hit-call score of the fitted dose curve at least 0.9, where 1 is the maximum). An outline of the steps:
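HepG2 cells transiently transfected with multiplexed reporter units driven by GAL4-UAS and exogenous chimeric NR-Gal4 proteins; treated 24 h. Reporter mRNA measured by RT-PCR, 6-FAM labelling and capillary electrophoresis; gain-of-signal fitted versus DMSO baseline.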

In experiment [7] the target is human Thyroid Receptor alpha (THRa1), THRA (gene 7067) (UniProt P10827). In words: ATG_THRa1_TRANS: Attagene TRANS-FACTORIAL HepG2 Assay for human Thyroid Receptor alpha (THRa1) (AID 2283014; active means hit-call score of the fitted dose curve at least 0.9, where 1 is the maximum). The method, boiled down: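 Reporter transcript induction, read by capillary electrophoresis of 6-FAM-labelled RT-PCR products, reflects activity of a transfected THRa1-Gal4 fusion in HepG2 liver cells. Cells were dosed for 24 h; activity was fitted in the positive direction against DMSO.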

Read-out in experiment [8]: E-selectin (Homo sapiens) (UniProt P16581)
The experiment in a line: BSK_3C_Eselectin: BioMAP Diversity Plus: 3C Assay for Eselectin Biomarker Activity (AID 2283015).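 On outcome: cell surface E-selectin protein quantified by ELISA 24 h after dosing.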 The settings on record: primary human endothelial cells (HUVEC); actives raise or lower the signal. An outline of the steps:
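ELISA read-out of E-selectin on endothelial monolayers after 24 h chemical treatment. Human umbilical vein primary cells served as the system, with DMSO defining baseline activity for bidirectional fitting.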

Read-out in experiment [9]: Interleukin-1 alpha (IL1a), IL1A (gene 3552)
In words: BSK_BE3C_IL1a: BioMAP Diversity Plus: BE3C Assay for Interleukin-1 alpha (IL1a) Biomarker Activity (AID 2283016). Conditions: primary human bronchial epithelial cells; actives raise or lower the signal. An outline of the steps: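 Human primary bronchial epithelial cells (BE3C system) were dosed with compound and IL-1a measured by ELISA 24 h later. Activity was fitted bidirectionally against DMSO baseline; cytotoxicity was tracked in parallel cultures by SRB total-protein staining.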

Read-out in experiment [10]: Monocyte Chemoattractant Protein-1 (MCP1), CCL2 (gene 6347)
The experiment in a line: BSK_3C_MCP1: BioMAP Diversity Plus: 3C Assay for Monocyte Chemoattractant Protein-1 (MCP1) Biomarker Activity (AID 2283017). Conditions: primary human endothelial cells (HUVEC); actives raise or lower the signal. An outline of the steps: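 ELISA read-out of MCP-1 from human umbilical vein endothelial cell cultures harvested 24 h post-dosing. Gain or loss of signal was fitted relative to DMSO.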

Read-out in experiment [11]: Monocyte Chemoattractant Protein-1 (MCP1), CCL2 (gene 6347)
The experiment in a line: BSK_4H_MCP1: BioMAP Diversity Plus: 4H Assay for Monocyte Chemoattractant Protein-1 (MCP1) Biomarker Activity (AID 2283018). The settings on record: primary human endothelial cells (HUVEC); actives raise or lower the signal. The method, boiled down: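 Human umbilical vein endothelial cells (4H system) dosed with chemical; MCP-1 measured by ELISA 24 h after dosing. Bidirectional curve fitting against DMSO negative control as baseline; parallel SRB total-protein staining tracks overt cytotoxicity.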

Read-out in experiment [12]: Human Leukocyte Antigen - DR isotype (HLADR), HLA-DRA (gene 3122)
In words: BSK_3C_HLADR: BioMAP Diversity Plus: 3C Assay for Human Leukocyte Antigen - DR isotype (HLADR) Biomarker Activity (AID 2283019). Conditions: primary human endothelial cells (HUVEC); actives raise or lower the signal. An outline of the steps: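 ELISA readout of surface HLA-DR on human umbilical vein endothelium, taken 24 h after chemical treatment. Gain- and loss-of-signal were both fitted relative to DMSO.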

Experiment [13] addresses human RAR-related Orphan Receptor beta (RORb), RORB (gene 6096) (UniProt Q92753). In words: ATG_RORb_TRANS: Attagene TRANS-FACTORIAL HepG2 Assay for human RAR-related Orphan Receptor beta (RORb) (AID 2283010; active means hit-call score of the fitted dose curve at least 0.9, where 1 is the maximum). The method, boiled down:
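HepG2 cells were transiently transfected with multiplexed GAL4-UAS reporter units expressing chimeric nuclear receptor–GAL4 proteins, then dosed for 24 h. Reporter mRNA was quantified by RT-PCR with fluorescent labelling and capillary electrophoresis; gain of signal was fitted relative to DMSO.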

The target of experiment [14] is human RAR-related Orphan Receptor gamma (RORg), RORC (gene 6097) (UniProt P51449). The experiment in a line: ATG_RORg_TRANS: Attagene TRANS-FACTORIAL HepG2 Assay for human RAR-related Orphan Receptor gamma (RORg) (AID 2283011; active means hit-call score of the fitted dose curve at least 0.9, where 1 is the maximum;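 further: potency for induction of reporter transcripts above DMSO so activators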). The method, boiled down:
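First, HepG2 liver cells were transfected with GAL4-UAS-driven reporter constructs and the RORg-Gal4 fusion. Next, they were treated with chemical for 24 h. Finally, reporter mRNA was quantified by RT-PCR and capillary electrophoresis, with upward activity fitted against DMSO.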

Experiment [15] addresses human Peroxisome Proliferator-activated Receptor delta (PPARd), PPARD (gene 5467) (UniProt Q03181). The experiment in a line: ATG_PPARd_TRANS: Attagene TRANS-FACTORIAL HepG2 Assay for human Peroxisome Proliferator-activated Receptor delta (PPARd) (AID 2283002; active means hit-call score of the fitted dose curve at least 0.9, where 1 is the maximum). The method, boiled down: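 Fluorescence from capillary electrophoresis of labelled RT-PCR reporter fragments gives the signal; DMSO sets baseline. Cells: HepG2 transiently carrying GAL4-UAS reporter units plus chimeric nuclear receptor-Gal4 proteins, exposed to chemicals for 24 h.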

The target of experiment [16] is human Retinoic Acid Receptor beta (RARb), RARB (gene 5915) (UniProt P10826). In words: ATG_RARb_TRANS: Attagene TRANS-FACTORIAL HepG2 Assay for human Retinoic Acid Receptor beta (AID 2283004; active means hit-call score of the fitted dose curve at least 0.9, where 1 is the maximum). The method, boiled down:
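Transient transfection of HepG2 with multiple reporter units → chemical dosing, 24 h → total RNA isolation → RT with oligo(dT) → reporter-specific PCR, 6-FAM primer extension, HpaI digest → capillary electrophoresis. Positive direction vs DMSO control.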

Experiment [17] deals with human Retinoic Acid Receptor gamma (RARg), RARG (gene 5916) (UniProt P13631). In words: ATG_RARg_TRANS: Attagene TRANS-FACTORIAL HepG2 Assay for human Retinoic Acid Receptor gamma (RARg) (AID 2283009; active means hit-call score of the fitted dose curve at least 0.9, where 1 is the maximum). The method, boiled down: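 HepG2 cells transiently transfected with multiplexed reporter units expressing chimeric RARg-GAL4 and GAL4-UAS-driven reporters; 24 h compound exposure. Reporter mRNA quantified by RT-PCR with fluorescent labelling and capillary electrophoresis; gain-of-signal fitted relative to DMSO baseline.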

The target in experiment [18] is Retinoic acid receptor RXR-alpha (Homo sapiens) (UniProt P19793). The experiment in a line: ATG_RXRa_TRANS: Attagene TRANS-FACTORIAL HepG2 Assay for human Retinoid X Receptor alpha (RXRa) (AID 2283012; active means hit-call score of the fitted dose curve at least 0.9, where 1 is the maximum). The method, boiled down:
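HepG2 cells transiently transfected with multiplexed GAL4-UAS reporter units and chimeric NR-GAL4 fusions, dosed 24 h. Reporter mRNA measured by RT-PCR, FAM labelling, HpaI digestion and capillary electrophoresis; gain-of-signal fitted relative to DMSO baseline.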

Read-out in experiment [19]: Intercellular Adhesion Molecule 1 (ICAM1), ICAM1 (gene 3383)
In words: BSK_3C_ICAM1: BioMAP Diversity Plus: 3C Assay for Intercellular Adhesion Molecule 1 (ICAM1) Biomarker Activity (AID 2283003). Conditions: primary human endothelial cells (HUVEC); actives raise or lower the signal. An outline of the steps: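 Primary human umbilical vein endothelial cells in the BioMAP 3C system were exposed to chemicals for 24 h, then ICAM-1 was quantified by ELISA. Activity was fitted bidirectionally against the DMSO negative control baseline.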

Inconclusive results are not listed. Calls of active or inactive are those of the source. How the source made its calls, unless noted: active means hit-call score of the fitted dose curve at least 0.9, where 1 is the maximum; inactive means score below 0.9.

Sequence of human Thyroid Receptor alpha (THRa1), THRA (gene 7067) (P10827 whole entry, looked up, the tested form may be a part): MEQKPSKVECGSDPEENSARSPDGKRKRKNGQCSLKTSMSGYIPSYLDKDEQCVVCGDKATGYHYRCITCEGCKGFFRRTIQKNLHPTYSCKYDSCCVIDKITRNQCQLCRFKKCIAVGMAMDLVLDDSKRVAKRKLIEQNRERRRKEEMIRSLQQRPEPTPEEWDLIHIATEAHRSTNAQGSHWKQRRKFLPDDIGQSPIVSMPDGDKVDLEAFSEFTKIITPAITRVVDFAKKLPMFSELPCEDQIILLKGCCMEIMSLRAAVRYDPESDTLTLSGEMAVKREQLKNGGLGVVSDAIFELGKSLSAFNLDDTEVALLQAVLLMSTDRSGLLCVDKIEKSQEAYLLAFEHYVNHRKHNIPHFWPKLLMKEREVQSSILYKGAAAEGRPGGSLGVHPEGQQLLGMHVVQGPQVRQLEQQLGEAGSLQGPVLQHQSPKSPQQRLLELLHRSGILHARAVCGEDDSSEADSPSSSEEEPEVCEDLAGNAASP
Sequence of Peroxisome proliferator-activated receptor gamma (Homo sapiens) (P37231 whole entry, looked up, the tested form may be a part): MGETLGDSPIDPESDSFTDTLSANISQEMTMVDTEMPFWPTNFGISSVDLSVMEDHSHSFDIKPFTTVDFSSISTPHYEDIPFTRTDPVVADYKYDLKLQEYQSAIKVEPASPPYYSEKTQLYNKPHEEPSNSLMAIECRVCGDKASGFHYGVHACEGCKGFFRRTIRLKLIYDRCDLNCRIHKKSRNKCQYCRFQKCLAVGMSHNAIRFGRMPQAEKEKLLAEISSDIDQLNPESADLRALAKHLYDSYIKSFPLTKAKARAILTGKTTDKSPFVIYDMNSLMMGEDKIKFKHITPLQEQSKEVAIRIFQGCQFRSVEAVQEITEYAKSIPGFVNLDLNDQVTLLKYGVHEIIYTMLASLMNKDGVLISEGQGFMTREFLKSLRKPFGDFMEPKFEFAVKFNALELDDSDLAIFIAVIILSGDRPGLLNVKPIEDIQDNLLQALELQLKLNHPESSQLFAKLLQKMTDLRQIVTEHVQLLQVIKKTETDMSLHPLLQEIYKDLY
Sequence of Nuclear receptor subfamily 1 group I member 2 (Homo sapiens) (O75469 whole entry, looked up, the tested form may be a part): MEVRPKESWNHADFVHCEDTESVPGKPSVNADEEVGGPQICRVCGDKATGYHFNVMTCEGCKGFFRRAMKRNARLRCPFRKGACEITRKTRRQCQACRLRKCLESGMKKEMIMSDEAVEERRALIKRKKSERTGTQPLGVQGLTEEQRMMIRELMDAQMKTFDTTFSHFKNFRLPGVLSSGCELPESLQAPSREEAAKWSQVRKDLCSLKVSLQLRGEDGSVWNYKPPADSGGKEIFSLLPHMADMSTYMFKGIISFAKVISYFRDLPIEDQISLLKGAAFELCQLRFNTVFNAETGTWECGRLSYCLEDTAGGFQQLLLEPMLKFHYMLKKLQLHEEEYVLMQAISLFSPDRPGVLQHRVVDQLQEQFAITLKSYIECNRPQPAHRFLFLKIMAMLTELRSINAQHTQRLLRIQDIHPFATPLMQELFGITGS
Sequence of human Peroxisome Proliferator-activated Receptor alpha (PPARa), PPARA (gene 5465) (Q07869 whole entry, looked up, the tested form may be a part): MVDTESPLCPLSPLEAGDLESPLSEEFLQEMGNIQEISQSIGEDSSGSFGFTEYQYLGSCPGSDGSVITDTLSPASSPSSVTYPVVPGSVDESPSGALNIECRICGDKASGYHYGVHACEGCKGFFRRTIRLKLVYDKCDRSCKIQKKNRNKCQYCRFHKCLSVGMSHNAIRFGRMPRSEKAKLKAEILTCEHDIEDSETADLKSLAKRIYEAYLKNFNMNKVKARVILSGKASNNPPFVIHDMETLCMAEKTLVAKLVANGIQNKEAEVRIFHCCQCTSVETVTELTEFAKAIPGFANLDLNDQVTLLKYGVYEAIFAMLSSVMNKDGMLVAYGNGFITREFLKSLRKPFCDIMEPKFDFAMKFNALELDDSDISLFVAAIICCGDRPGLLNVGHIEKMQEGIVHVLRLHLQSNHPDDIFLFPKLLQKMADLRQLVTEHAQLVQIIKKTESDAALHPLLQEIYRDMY
Sequence of E-selectin (Homo sapiens) (P16581 whole entry, looked up): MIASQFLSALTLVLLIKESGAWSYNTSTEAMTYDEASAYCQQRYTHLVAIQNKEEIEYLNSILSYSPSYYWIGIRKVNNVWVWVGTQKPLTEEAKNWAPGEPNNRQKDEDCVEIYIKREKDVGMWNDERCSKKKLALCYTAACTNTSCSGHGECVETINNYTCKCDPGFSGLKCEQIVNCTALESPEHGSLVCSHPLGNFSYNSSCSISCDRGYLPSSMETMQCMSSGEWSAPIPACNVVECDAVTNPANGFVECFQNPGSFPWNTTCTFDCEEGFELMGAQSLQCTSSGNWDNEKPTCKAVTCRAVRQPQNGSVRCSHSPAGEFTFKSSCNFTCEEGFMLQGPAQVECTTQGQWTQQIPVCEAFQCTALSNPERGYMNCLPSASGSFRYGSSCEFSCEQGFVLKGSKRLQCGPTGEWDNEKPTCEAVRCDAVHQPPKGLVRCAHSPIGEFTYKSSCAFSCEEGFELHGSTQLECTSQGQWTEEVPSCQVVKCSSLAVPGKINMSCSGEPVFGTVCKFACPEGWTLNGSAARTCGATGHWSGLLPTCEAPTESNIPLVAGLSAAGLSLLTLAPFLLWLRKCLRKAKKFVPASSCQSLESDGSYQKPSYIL
Sequence of human RAR-related Orphan Receptor beta (RORb), RORB (gene 6096) (Q92753 whole entry, looked up, the tested form may be a part): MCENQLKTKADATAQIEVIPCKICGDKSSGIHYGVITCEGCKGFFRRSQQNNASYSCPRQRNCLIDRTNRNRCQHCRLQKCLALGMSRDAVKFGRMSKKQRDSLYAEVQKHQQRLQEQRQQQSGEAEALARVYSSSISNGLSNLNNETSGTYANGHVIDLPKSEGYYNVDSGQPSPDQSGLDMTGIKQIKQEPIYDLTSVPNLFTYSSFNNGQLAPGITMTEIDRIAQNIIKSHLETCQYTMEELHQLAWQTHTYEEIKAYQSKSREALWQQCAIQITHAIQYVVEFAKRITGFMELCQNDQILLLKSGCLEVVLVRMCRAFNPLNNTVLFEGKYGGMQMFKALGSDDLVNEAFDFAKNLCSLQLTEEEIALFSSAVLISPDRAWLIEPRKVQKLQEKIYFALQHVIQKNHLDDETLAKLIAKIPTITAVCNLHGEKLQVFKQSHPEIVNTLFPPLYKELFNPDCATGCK
Sequence of Retinoic acid receptor RXR-alpha (Homo sapiens) (P19793 whole entry, looked up, the tested form may be a part): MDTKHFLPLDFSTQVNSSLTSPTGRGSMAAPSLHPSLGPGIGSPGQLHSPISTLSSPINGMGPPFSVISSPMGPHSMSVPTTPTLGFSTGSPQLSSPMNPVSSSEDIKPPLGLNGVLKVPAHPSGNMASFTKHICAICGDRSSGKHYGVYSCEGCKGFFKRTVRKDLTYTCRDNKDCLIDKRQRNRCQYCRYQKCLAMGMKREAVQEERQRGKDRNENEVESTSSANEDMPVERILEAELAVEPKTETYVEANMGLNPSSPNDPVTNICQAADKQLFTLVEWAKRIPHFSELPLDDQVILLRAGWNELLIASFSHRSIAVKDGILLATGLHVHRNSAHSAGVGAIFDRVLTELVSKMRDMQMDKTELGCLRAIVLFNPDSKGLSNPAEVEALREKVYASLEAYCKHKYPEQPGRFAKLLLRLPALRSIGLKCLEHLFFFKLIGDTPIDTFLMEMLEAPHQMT
Sequence of human Retinoid X Receptor beta (RXRb), RXRB (gene 6257) (P28702 whole entry, looked up, the tested form may be a part): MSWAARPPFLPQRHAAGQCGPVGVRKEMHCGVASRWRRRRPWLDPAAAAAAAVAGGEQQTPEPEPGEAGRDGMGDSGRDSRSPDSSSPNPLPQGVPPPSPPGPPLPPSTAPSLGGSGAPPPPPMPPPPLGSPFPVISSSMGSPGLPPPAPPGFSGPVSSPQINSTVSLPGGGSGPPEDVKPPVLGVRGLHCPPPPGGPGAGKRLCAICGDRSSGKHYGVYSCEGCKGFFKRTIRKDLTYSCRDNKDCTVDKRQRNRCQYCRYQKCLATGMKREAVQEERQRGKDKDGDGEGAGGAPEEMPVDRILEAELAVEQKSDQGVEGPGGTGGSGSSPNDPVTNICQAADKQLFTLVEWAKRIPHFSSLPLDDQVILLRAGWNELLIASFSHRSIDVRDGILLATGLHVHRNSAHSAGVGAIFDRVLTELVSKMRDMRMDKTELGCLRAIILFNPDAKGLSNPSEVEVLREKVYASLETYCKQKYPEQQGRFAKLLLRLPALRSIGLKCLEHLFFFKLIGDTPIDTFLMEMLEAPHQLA
Sequence of human Peroxisome Proliferator-activated Receptor delta (PPARd), PPARD (gene 5467) (Q03181 whole entry, looked up, the tested form may be a part): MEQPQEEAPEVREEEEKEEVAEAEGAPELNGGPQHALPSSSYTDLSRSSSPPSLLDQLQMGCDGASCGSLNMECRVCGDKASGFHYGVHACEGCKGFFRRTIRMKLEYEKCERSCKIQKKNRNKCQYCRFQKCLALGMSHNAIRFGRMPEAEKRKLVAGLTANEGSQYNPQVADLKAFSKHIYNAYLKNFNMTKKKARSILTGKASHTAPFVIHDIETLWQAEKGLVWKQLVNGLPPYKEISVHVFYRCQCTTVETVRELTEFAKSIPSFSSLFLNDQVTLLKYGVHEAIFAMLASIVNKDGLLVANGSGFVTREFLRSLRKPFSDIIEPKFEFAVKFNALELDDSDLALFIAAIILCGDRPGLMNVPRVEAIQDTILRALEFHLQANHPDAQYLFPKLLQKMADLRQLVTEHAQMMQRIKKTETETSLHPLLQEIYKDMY
Sequence of human RAR-related Orphan Receptor gamma (RORg), RORC (gene 6097) (P51449 whole entry, looked up, the tested form may be a part): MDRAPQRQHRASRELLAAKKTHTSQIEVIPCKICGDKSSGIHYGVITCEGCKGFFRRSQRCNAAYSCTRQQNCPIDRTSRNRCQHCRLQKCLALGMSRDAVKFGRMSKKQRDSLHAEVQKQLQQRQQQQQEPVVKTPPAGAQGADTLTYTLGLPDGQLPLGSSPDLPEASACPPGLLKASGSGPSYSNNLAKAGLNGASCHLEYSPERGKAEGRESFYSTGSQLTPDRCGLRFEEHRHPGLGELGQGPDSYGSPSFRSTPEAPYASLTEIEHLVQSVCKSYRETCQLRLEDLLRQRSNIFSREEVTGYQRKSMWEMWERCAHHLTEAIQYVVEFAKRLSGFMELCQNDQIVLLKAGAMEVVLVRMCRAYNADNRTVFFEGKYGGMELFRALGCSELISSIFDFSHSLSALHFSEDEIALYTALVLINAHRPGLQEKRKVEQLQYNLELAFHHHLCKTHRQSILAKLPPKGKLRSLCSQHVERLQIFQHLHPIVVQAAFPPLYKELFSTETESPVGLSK

Take `c1ccc2sc(SSN3CCOCC3)nc2c1`: the AC50 in experiment [1] is 5.26 µM (active); in experiment [3], 0.828 µM (active); in [4] it was 23.2 µM (active); in experiment [5] it was 45.3 µM (active); in experiment [8] it was 11.8 µM (active); in [10] it was 14.2 µM (active). The values for the AC50 in [11] and in [12] were 4.41 µM (active) and 5.37 µM (active), respectively. Moreover, the result in experiment [2], in experiment [6], in [7] and in experiment [9] was inactive.

Turning to `Cc1ccc([N+](=O)[O-])cc1N`, the outcome in [1], in experiment [2], in experiment [3], in [4], in experiment [5] and in [13] was inactive. The outcome in [6], in [7], in [8], in experiment [9], in experiment [10] and in experiment [11] was inactive. The result in experiment [12] was inactive. Further, in experiment [14], the AC50 is 25.7 µM (active).

Regarding `CCCCCCC=O`, the result in [1], in [2], in experiment [15], in [16], in experiment [3] and in experiment [5] was inactive. The molecule was classed as inactive in experiment [17], in [13], in [18], in experiment [7], in [8] and in experiment [9]. Besides, the result in [10], in [11] and in experiment [12] was inactive. Also, the AC50 in [4] was 100 µM (active).

In the case of `CCN1CN(CC)CN(CC)C1`, the result in experiment [1], in experiment [2], in [15], in experiment [19], in experiment [3] and in [4] was inactive. Moreover, the molecule was called inactive in experiment [5], in experiment [13], in [18], in experiment [8], in experiment [9] and in [10]. Besides, the outcome in [11] was inactive. Besides, the AC50 in experiment [12] is 20 µM (active).

A word on the AC50: it is the concentration giving half of the maximal activity seen.
